# Laboratory results as given in publication PMC10668032, “Altered binding affinity of SIX1-Q177R correlates with enhanced WNT5A and WNT pathway effector expression in Wilms tumor”.
# Over roughly 33,000 sequences, “e-score” has its median near -0.053; the highest 2% begin near 0.38. The list comes from a sample in which the highest values are over-represented; it also holds similar and randomly drawn sequences.
# Target: T1, SIX1 homeodomain (reference allele) (human, UniProt Q15475 108-198)
# T1 sequence: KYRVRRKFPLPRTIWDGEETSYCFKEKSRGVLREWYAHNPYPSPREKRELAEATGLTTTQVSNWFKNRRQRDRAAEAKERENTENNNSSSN
# Assay: universal protein binding microarray; Universal all-10-mer PBM (8x60K, AMADID 030236), 300 nM GST-tagged protein, Alexa Fluor 488 anti-GST; buffer, salt, pH and temperature not stated (as in Berger); high values mean tight binding
# Conditions: protein: ivt; tags: N-terminal GST; dsDNA, one strand shown
# Procedure, shortened: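 Homeodomains carrying a GST tag were produced by in vitro transcription/translation, then quantified by anti-GST western blot against a recombinant GST standard curve. Duplicate applications at 300 nM final concentration were made to universal 'all 10-mer' protein binding microarrays in 8×60K format. The Universal PBM Analysis Suite was used to express binding as 8-mer E-scores.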
row,Sequence,binding signal [E-score]
1,CCGGATAC,0.4414 ± 0.00339
2,GCCTAATA,0.167 ± 0.0373
3,AAAGTATC,0.413 ± 0.0634
4,TCAGATCA,0.243 ± 0.0928
5,AGTGATAC,0.489 ± 0.00626
6,CCAGATTA,0.252 ± 0.0366
7,ATAGGATC,0.367 ± 0.0232
8,AATTGATC,0.291 ± 0.0151
9,ACGTATAG,0.189 ± 0.0603
10,GCAGATCA,0.369 ± 0.0161
11,TACCTCTA,0.204 ± 0.0372
12,GGGTGATA,0.4596 ± 0.00219
13,ATCATTGC,0.244 ± 0.0146
14,CGATGGAG,0.167 ± 0.00841
15,ATCCCCCC,0.423 ± 0.0283
16,GCGATAGC,0.165 ± 0.0972
17,AGCTGATC,0.3159 ± 0.00281
18,ATCCGCTA,0.243 ± 0.0351
19,CTGATAGC,0.319 ± 0.0368
20,CTTATCCA,0.186 ± 0.0114
21,GATACATA,0.398 ± 0.0255
22,ATACCATC,0.384 ± 0.0257
23,ATCGTTGG,0.205 ± 0.01
24,GTGGGATA,0.348 ± 0.0178
25,GTTATACA,0.151 ± 0.064

row,Sequence,binding signal [E-score]
1,CTATCCGC,0.3601 ± 0.000778
2,GATATATA,0.377 ± 0.0449
3,AGATATGA,0.291 ± 0.0439
4,CTCATCTC,0.158 ± 0.0133
5,GGTTCATA,0.154 ± 0.00678
6,GAGCTGGA,0.177 ± 0.0153
7,ATACTGAG,0.286 ± 0.0205
8,CCAGGATA,0.38 ± 0.00746
9,CCGCCTGA,0.228 ± 0.0274
10,AGTATCGG,0.4293 ± 0.0041
11,AATACCCT,0.384 ± 0.0168
12,AGAGATCA,0.302 ± 0.0481
13,TAGCGATA,0.3796 ± 0.0024
14,CCACACCG,0.151 ± 0.104
15,ACACCGAC,0.256 ± 0.0314
16,GGGATCCA,0.375 ± 0.0614
17,ATCGATTC,0.2 ± 0.0315
18,CGTATCTC,0.378 ± 0.00747
19,AGGTATGG,0.177 ± 0.0177
20,GTGATCTA,0.2979 ± 0.000552
21,CATATACC,0.282 ± 0.0234
22,AACGATAG,0.175 ± 0.0167
23,AATACCAC,0.33 ± 0.0283
24,AACGATAC,0.435 ± 0.0105
25,GCCGGATA,0.409 ± 0.0137

row,Sequence,binding signal [E-score]
1,TCGATCCA,0.152 ± 0.142
2,GATCTGCC,0.334 ± 0.00569
3,GATACGTA,0.4288 ± 0.00319
4,CTTGATCA,0.218 ± 0.037
5,CAACACCG,0.268 ± 0.021
6,CCTTGTGA,0.164 ± 0.0725
7,GATCGCGA,0.3375 ± 0.00196
8,ACGGATCT,0.324 ± 0.0553
9,GGATTAAA,0.231 ± 0.111
10,CGGTATTA,0.368 ± 0.031
11,CGATATCG,0.439 ± 0.0105
12,GCGGATAC,0.43 ± 0.00572
13,GATACGCC,0.4525 ± 0.00258
14,CCGCTATA,0.176 ± 0.0395
15,CTGGTATA,0.255 ± 0.0119
16,AATACCTA,0.289 ± 0.0733
17,AGATACAG,0.246 ± 0.0181
18,CGATACCG,0.45 ± 0.0109
19,CACCGATA,0.374 ± 0.0197
20,CCATGAGA,0.242 ± 0.0275
21,CCGATAGC,0.329 ± 0.00875
22,GGATATGA,0.356 ± 0.0113
23,CACAGATA,0.205 ± 0.00976
24,CAATGATC,0.31 ± 0.0312
25,AGGATCAA,0.352 ± 0.036

row,Sequence,binding signal [E-score]
1,GATCGGGA,0.314 ± 0.0357
2,CAATCCCG,0.155 ± 0.0636
3,ATACCCAT,0.393 ± 0.00746
4,ACGGATAC,0.454 ± 0.00689
5,AATACCAT,0.296 ± 0.0291
6,GTAGATAC,0.289 ± 0.0214
7,CGTAGATA,0.23 ± 0.0417
8,CAAGATAC,0.349 ± 0.0341
9,AATATACC,0.32 ± 0.0474
10,ATATAGCG,0.164 ± 0.0414
11,CTATCAGA,0.271 ± 0.0216
12,AGTATAAT,0.265 ± 0.0967
13,CTACTGTA,0.165 ± 0.0781
14,ACACCCCC,0.3856 ± 0.00209
15,AACGACAC,0.276 ± 0.0085
16,ATTAAATA,0.24 ± 0.0313
17,CAGATAAC,0.191 ± 0.0157
18,ACAGATCC,0.288 ± 0.0336
19,ATCGCGTA,0.189 ± 0.0511
20,GACCATGA,0.216 ± 0.0376
21,GGACACCA,0.3862 ± 0.00187
22,TCCCCTCA,0.175 ± 0.0645
23,GTGTCAGA,0.29 ± 0.0236
24,ATGTATCC,0.407 ± 0.00354
25,CGGATTCC,0.247 ± 0.00447

row,Sequence,binding signal [E-score]
1,ATACCAAT,0.3482 ± 0.0028
2,GACTGATC,0.272 ± 0.0144
3,GATCAGCA,0.235 ± 0.00865
4,GTATAAAA,0.246 ± 0.0491
5,ATGATCTC,0.327 ± 0.0416
6,CAGGATGA,0.183 ± 0.0851
7,ATATGACG,0.227 ± 0.0466
8,ATCAGCGG,0.171 ± 0.08
9,GGGGCGGA,0.159 ± 0.113
10,AATACGGT,0.231 ± 0.00828
11,ATCATACG,0.269 ± 0.0223
12,GGTGAGAA,0.162 ± 0.0553
13,AACCGAGA,0.162 ± 0.046
14,GATAGGTA,0.325 ± 0.00657
15,AGATATCA,0.451 ± 0.0439
16,ATACGGAA,0.218 ± 0.0296
17,GCTATCAA,0.312 ± 0.0869
18,ATCGCACG,0.2071 ± 0.000375
19,ATCAGACC,0.201 ± 0.00705
20,ATACACGA,0.234 ± 0.00563
21,AACTGATC,0.286 ± 0.0372
22,CGTACACC,0.205 ± 0.0267
23,GTATCCTA,0.409 ± 0.00666
24,CAGATCCG,0.322 ± 0.0638
25,AGATCCGA,0.276 ± 0.0275

row,Sequence,binding signal [E-score]
1,TATGCATA,0.202 ± 0.0575
2,CTGTATCA,0.418 ± 0.0231
3,GACATATA,0.226 ± 0.0783
4,GTATACAC,0.371 ± 0.00578
5,CAAGATCA,0.242 ± 0.0215
6,CTCGGATC,0.396 ± 0.0127
7,TAAACCCA,0.161 ± 0.0201
8,ATACATTG,0.218 ± 0.012
9,GATCCGGA,0.405 ± 0.0443
10,TACACCCA,0.341 ± 0.0149
11,GATACCCC,0.4957 ± 0.00126
12,CGGGTATA,0.365 ± 0.00269
13,ATATGACA,0.2181 ± 0.00196
14,ATAATACC,0.421 ± 0.0503
15,CCTATCCA,0.232 ± 0.0293
16,GCTATACC,0.284 ± 0.0448
17,AGTATCAC,0.464 ± 0.0196
18,AAACCGAT,0.184 ± 0.013
19,ACTCGATA,0.303
20,TATTCTCA,0.19 ± 0.0783
21,AGAGCGAT,0.159 ± 0.0536
22,ACGGGGGA,0.217 ± 0.0264
23,GTGTCGGA,0.322 ± 0.041
24,GCTATATA,0.2534 ± 0.00173
25,ATACAGCA,0.221 ± 0.0273

row,Sequence,binding signal [E-score]
1,ACCAGTAT,0.24 ± 0.0167
2,CTGGGATC,0.297 ± 0.0767
3,ATCCCTTG,0.271 ± 0.0326
4,CGGTGTTA,0.312 ± 0.0102
5,ATCGTGCA,0.16 ± 0.0147
6,AGATACTG,0.34203 ± 0.000156
7,CGAATATC,0.308 ± 0.00674
8,AAAGTATA,0.173 ± 0.149
9,ACAGATAC,0.341 ± 0.00624
10,GTATATTA,0.267 ± 0.0332
11,ATTATAGC,0.176 ± 0.0442
12,AGGTGATC,0.359 ± 0.0112
13,AGTGACAC,0.354 ± 0.0169
14,CTATATAC,0.275 ± 0.0339
15,GGAGATCA,0.386 ± 0.0139
16,ACTGATAG,0.315 ± 0.0253
17,CGTATTAA,0.222 ± 0.0926
18,CGGTTTCA,0.152 ± 0.0123
19,ACTTACCG,0.152 ± 0.00235
20,ATACGGGC,0.278 ± 0.0276
21,TATCGGCA,0.244 ± 0.0173
22,AATACGAG,0.233 ± 0.00564
23,TGATATCA,0.48 ± 0.0111
24,AATATCAC,0.38 ± 0.0781
